Drawing on PubChem BioAssay (NCI), this text covers growth inhibition for 20 molecules.

Compounds without any hit were thinned out: in the full panel of roughly 79,000, 15% have a hit. Values without a mark were called inactive. Activity calls are given as the source filed them. No stated cut-off is given here; in the data, active means growth inhibition above about 70%; inactive means the rest.

A short description of assay [1]: NCI Yeast Anticancer Drug Screen. Data for the rad50 strain (AID 155).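 Further: 0% = growth of vehicle-only cultures of the same strain.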 Conditions: S. cerevisiae rad50 strain growth inhibition; at 50.0 µM; hits give high values. An outline of the steps: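 Compounds were tested on a yeast strain with an engineered DNA damage repair alteration; the reported value is growth inhibition normalised to vehicle treatment.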
Assay [2] is described as follows: NCI Yeast Anticancer Drug Screen. Data for the mec2-1 strain (AID 157). Conditions: S. cerevisiae mec2-1 strain, at 50.0 µM, hits give high values. The gist of the method:
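Yeast mec2-1 mutant treated with compound. Readout: growth inhibition vs vehicle controls.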

Assay [3] is described as follows: NCI Yeast Anticancer Drug Screen. Data for the sgs1 mgt1 strain (AID 161).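 Further: 0% = growth of cultures given vehicle only.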 Conditions: S. cerevisiae sgs1 mgt1 strain, at 50.0 µM, hits give high values. The gist of the method: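 Read-out: growth inhibition vs vehicle controls. Cells: mutant yeast strain deficient in DNA damage repair.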
The nature of assay [4]: NCI Yeast Anticancer Drug Screen. Data for the cln2 rad14 strain (AID 165).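 Further: 0% = growth equal to vehicle treated cultures.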 Conditions: S. cerevisiae cln2 rad14 strain, at 50.0 µM, hits give high values. An outline of the steps: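 cln2 rad14 yeast strain; compound exposure; growth inhibition read vs vehicle controls.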
Assay [5] in a line: NCI Yeast Anticancer Drug Screen. Data for the bub3 strain (AID 167). Conditions: S. cerevisiae bub3 mutant strain, at 50.0 µM, hits give high values. An outline of the steps:
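Growth of a checkpoint-deficient yeast mutant is measured after compound exposure. Values represent inhibition relative to vehicle.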

Assay [6] is described as follows: NCI Yeast Anticancer Drug Screen. Data for the mlh1 rad18 strain (AID 175). Conditions: S. cerevisiae mlh1 rad18 strain growth inhibition; at 50.0 µM; hits give high values. An outline of the steps:
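Yeast w/ defined DNA-repair lesions; compound exposure; growth vs vehicle controls → % inhibition.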

In the case of `C/C=C(\C)C(=O)OCC1=CCC2CCC(O)N12` (stereo not given), the growth inhibition in assay [1] was 5.75%; in assay [2], 0.05%; in assay [3] it was 0.1%; in assay [4], 6.05%; in assay [5] it was 10.1%; in assay [6], 8.55%.
Turning to `CSc1ncc(CO)c(Nc2ccccc2Cl)n1`, the growth inhibition in assay [1] was 2.8%; in assay [2], 14.4%; in assay [3], -19.4%; in assay [4] it was -14%; in assay [5], 12.3%; in assay [6], 1.55%.
As to `O=C(CCc1ccc(O)c(O)c1)NCCc1cc(OCc2ccccc2)cc(OCc2ccccc2)c1`, the growth inhibition in assay [1] is 83.9% (active); in assay [2], 88.4% (active); in assay [3], 83.2% (active); in assay [4], 87.5% (active); in assay [5] it was 82.2% (active); in assay [6], 73.1% (active).
Turning to `COc1ccc(-c2cc(=O)c3cccnc3[nH]2)cc1`, the growth inhibition in assay [1] is 30.1%; in assay [2] it was 12.9%; in assay [3] it was 32.4%; in assay [4], 0.7%; in assay [5] it was 12.2%; in assay [6] it was 21.1%.
Regarding `COc1cc(/C=C2\CCC(CN(C)C)C2=O)ccc1OC(=O)c1ccccc1` (stereo not given), the growth inhibition in assay [1] was 86.6% (active); in assay [2], 91.1% (active); in assay [3] it was 86% (active); in assay [4], 89.1% (active); in assay [5], 85.2% (active); in assay [6] it was 89.7% (active).
`CCOC(=O)C1=[N+]([O-])OC2=C(O)CCCC21` (stereo not given): the growth inhibition in assay [1] was 5.7%; in assay [2], 2.25%; in assay [3], 9.05%; in assay [4] it was -8.85%; in assay [5], 2.4%; in assay [6] it was -19.3%.
For `Cn1c(-c2ccc(-c3cc(-c4cccs4)c(-c4cccs4)n3C)cc2)cc(-c2cccs2)c1-c1cccs1`, the growth inhibition in assay [1] is 11.7%; in assay [2] it was -15%; in assay [3], 14.8%; in assay [4], -16.9%; in assay [5], 1.55%; in assay [6] it was 17.8%.
In the case of `CN(C)CCN1C(=O)c2c(c3cccn3c3c2cnn3-c2ccccc2)C1=O`, the growth inhibition is 36.8% in assay [1]; 12.1% in assay [2]; 34% in assay [3]; -43% in assay [4]; 4.9% in assay [5]; 32.6% in assay [6].
For `CC(=O)N1CCOCC1`, the growth inhibition is 23.1% in assay [1]; 1.55% in assay [2]; 11.1% in assay [3]; -28.6% in assay [4]; -1.8% in assay [5]; 21.1% in assay [6].
Turning to `c1ccc(-c2ccc(-c3ccccc3)c(-c3ccc4c(c3)CCC4)c2-c2ccccc2)cc1`, the growth inhibition in assay [1] was 14.1%; in assay [2], 13.3%; in assay [3], 7.25%; in assay [4], 13.9%; in assay [5] it was -3.85%; in assay [6], 21.8%.
With `COc1c(NC(=O)c2ccc(C(=O)Nc3cccc([N+](=O)[O-])c3OC)cc2)cccc1[N+](=O)[O-]`, the growth inhibition in assay [1] was 22.3%; in assay [2], -6.1%; in assay [3], -9%; in assay [4], -20.6%; in assay [5] it was -2.2%; in assay [6], -1.3%.
As for `CCOC(=O)Nc1ccc(C2OCCS2)cc1` (stereo not given), the growth inhibition in assay [1] is 1.05%; in assay [2] it was -21.6%; in assay [3], 9.45%; in assay [4], -0.65%; in assay [5], -19.8%; in assay [6], 10.2%.
Turning to `CCOC(=O)NN(C(=O)OCC)C(C)(C)C(C)=O`, the growth inhibition was 7.3% in assay [1]; 5.35% in assay [2]; 5.15% in assay [3]; -29.2% in assay [4]; 17.8% in assay [5]; 12.1% in assay [6].
As for `Cc1ccc(Cl)cc1NC(=O)CCc1ccccc1`, the growth inhibition in assay [1] is 3.7%; in assay [2], 22.1%; in assay [3], 23.6%; in assay [4] it was -1.6%; in assay [5], 4.25%; in assay [6], 21.1%.
For the molecule `CCOC(=O)c1c(C)c(C)n2c1NC(=O)C2`, the growth inhibition in assay [1] was -4.5%; in assay [2], -4.6%; in assay [3], -37.5%; in assay [4], -36.8%; in assay [5], -30.6%; in assay [6] it was -13.9%.
As to `N#CCCN(CCC#N)c1nc(-c2ccccc2)nc(N(CCC#N)CCC#N)n1`, the growth inhibition was -1.95% in assay [1]; -16.6% in assay [2]; -1.75% in assay [3]; 0.9% in assay [4]; 2.75% in assay [5]; 15.1% in assay [6].
For `CN(C)CCCOc1nc2c(c(=O)n(C)c(=O)n2C)n1C` (tested in a mixture with another compound), the growth inhibition in assay [1] was 0.9%; in assay [2], 8.9%; in assay [3], -19.9%; in assay [4], -9.35%; in assay [5], -18.9%; in assay [6] it was -7.15%.
Turning to `Cc1cccc(C(=O)O)c1-c1c(C)cccc1C(=O)O`, the growth inhibition in assay [1] was 13.3%; in assay [2] it was -5.95%; in assay [3], -6.8%; in assay [4], 3.05%; in assay [5], 0.8%; in assay [6] it was 12.9%.
For `O=CNC(NC=O)c1ccccc1[N+](=O)[O-]`, the growth inhibition in assay [1] is 29.9%; in assay [2], 20.8%; in assay [3], 30.1%; in assay [4] it was 0.65%; in assay [5] it was 52.5%; in assay [6], 28.6%.
As for `Nc1ccc(/C(=N\O)c2ccccc2)cc1`, the growth inhibition in assay [1] is 19.6%; in assay [2], 13.9%; in assay [3], 23.9%; in assay [4], 0.8%; in assay [5], -2.6%; in assay [6] it was 10.1%.
